Tests used:
Experiment in all cases: log2 ratio of Biotin-Ahx-Ub-VS probe labelling (fragment/DMSO); higher = less target engagement (more negative = stronger competition), active = hit call of the paper (q ≤ 0.05, log2 ratio ≤ -1)
Conditions in all cases: compound concentration: 200 uM; treatment time: 3 h
[1] = molecular target: T1, USP19 (UniProt O94966)
T1 sequence (whole entry): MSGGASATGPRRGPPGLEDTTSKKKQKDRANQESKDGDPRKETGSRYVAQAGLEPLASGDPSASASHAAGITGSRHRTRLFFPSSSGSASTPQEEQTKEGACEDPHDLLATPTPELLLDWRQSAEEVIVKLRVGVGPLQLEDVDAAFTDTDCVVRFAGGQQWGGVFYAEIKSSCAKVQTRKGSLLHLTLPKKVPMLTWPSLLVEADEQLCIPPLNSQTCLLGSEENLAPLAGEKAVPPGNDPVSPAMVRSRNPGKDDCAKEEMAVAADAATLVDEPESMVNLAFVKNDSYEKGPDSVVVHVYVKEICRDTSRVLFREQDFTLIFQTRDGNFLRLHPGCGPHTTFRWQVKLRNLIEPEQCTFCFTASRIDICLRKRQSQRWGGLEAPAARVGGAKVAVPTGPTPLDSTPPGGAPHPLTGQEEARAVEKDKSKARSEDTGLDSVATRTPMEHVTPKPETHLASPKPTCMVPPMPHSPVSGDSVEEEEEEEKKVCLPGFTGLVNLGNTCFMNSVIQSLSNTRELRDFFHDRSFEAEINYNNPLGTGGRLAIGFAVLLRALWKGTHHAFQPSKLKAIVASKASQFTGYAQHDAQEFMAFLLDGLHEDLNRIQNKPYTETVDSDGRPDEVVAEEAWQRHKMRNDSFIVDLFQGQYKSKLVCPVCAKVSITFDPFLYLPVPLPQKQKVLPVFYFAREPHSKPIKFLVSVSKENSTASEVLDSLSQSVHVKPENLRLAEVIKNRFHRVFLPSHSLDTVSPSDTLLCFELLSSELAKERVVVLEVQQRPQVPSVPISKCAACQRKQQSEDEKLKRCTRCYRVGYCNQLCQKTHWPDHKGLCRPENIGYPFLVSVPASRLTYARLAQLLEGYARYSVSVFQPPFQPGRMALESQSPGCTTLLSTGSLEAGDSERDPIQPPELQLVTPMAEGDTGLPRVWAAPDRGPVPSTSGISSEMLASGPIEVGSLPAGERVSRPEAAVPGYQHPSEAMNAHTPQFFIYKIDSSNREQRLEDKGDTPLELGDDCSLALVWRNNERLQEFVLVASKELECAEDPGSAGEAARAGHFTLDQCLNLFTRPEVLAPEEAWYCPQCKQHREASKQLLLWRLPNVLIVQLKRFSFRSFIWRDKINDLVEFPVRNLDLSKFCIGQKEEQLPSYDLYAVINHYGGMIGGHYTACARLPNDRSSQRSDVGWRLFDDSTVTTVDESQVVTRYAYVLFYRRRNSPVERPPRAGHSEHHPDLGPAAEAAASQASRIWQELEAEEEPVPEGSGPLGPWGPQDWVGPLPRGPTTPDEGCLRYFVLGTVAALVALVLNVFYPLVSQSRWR
Method in brief: (§1)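 Global-median-normalised Spectronaut label-free quantities were compared by unpaired t-test, and values are average log2 ratios of fragment over vehicle. Only proteins with ≥2 unique peptides were used. HEK293T lysate (495 µg per sample) was treated in triplicate with fragment at 200 µM or vehicle for 3 h and then with Biotin-Ahx-Ub-VS at 0.5 µM final for 1 h. Labelled DUBs were then NeutrAvidin-enriched, digested with LysC and trypsin, and run by diaPASEF LC-MS/MS.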

[2] = molecular target: T2, USP22 (UniProt Q9UPT9)
T2 sequence (whole entry): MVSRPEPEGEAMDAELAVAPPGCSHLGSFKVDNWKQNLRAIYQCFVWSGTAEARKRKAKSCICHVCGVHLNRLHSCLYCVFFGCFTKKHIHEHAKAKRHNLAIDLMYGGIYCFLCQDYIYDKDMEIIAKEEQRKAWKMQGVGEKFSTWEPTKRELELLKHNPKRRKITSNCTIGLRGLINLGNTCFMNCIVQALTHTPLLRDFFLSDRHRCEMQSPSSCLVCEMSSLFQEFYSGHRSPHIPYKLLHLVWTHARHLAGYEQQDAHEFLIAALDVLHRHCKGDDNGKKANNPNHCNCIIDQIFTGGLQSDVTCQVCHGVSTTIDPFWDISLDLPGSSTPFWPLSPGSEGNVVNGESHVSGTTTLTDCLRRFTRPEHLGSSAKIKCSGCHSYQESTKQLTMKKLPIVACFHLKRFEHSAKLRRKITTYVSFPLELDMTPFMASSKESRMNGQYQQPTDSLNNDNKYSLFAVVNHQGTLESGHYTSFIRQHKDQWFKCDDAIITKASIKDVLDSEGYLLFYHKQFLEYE
Method in brief: as §1

[3] = molecular target: USP24 (UniProt Q9UPU5)
Sequence of USP24 (Q9UPU5 whole entry): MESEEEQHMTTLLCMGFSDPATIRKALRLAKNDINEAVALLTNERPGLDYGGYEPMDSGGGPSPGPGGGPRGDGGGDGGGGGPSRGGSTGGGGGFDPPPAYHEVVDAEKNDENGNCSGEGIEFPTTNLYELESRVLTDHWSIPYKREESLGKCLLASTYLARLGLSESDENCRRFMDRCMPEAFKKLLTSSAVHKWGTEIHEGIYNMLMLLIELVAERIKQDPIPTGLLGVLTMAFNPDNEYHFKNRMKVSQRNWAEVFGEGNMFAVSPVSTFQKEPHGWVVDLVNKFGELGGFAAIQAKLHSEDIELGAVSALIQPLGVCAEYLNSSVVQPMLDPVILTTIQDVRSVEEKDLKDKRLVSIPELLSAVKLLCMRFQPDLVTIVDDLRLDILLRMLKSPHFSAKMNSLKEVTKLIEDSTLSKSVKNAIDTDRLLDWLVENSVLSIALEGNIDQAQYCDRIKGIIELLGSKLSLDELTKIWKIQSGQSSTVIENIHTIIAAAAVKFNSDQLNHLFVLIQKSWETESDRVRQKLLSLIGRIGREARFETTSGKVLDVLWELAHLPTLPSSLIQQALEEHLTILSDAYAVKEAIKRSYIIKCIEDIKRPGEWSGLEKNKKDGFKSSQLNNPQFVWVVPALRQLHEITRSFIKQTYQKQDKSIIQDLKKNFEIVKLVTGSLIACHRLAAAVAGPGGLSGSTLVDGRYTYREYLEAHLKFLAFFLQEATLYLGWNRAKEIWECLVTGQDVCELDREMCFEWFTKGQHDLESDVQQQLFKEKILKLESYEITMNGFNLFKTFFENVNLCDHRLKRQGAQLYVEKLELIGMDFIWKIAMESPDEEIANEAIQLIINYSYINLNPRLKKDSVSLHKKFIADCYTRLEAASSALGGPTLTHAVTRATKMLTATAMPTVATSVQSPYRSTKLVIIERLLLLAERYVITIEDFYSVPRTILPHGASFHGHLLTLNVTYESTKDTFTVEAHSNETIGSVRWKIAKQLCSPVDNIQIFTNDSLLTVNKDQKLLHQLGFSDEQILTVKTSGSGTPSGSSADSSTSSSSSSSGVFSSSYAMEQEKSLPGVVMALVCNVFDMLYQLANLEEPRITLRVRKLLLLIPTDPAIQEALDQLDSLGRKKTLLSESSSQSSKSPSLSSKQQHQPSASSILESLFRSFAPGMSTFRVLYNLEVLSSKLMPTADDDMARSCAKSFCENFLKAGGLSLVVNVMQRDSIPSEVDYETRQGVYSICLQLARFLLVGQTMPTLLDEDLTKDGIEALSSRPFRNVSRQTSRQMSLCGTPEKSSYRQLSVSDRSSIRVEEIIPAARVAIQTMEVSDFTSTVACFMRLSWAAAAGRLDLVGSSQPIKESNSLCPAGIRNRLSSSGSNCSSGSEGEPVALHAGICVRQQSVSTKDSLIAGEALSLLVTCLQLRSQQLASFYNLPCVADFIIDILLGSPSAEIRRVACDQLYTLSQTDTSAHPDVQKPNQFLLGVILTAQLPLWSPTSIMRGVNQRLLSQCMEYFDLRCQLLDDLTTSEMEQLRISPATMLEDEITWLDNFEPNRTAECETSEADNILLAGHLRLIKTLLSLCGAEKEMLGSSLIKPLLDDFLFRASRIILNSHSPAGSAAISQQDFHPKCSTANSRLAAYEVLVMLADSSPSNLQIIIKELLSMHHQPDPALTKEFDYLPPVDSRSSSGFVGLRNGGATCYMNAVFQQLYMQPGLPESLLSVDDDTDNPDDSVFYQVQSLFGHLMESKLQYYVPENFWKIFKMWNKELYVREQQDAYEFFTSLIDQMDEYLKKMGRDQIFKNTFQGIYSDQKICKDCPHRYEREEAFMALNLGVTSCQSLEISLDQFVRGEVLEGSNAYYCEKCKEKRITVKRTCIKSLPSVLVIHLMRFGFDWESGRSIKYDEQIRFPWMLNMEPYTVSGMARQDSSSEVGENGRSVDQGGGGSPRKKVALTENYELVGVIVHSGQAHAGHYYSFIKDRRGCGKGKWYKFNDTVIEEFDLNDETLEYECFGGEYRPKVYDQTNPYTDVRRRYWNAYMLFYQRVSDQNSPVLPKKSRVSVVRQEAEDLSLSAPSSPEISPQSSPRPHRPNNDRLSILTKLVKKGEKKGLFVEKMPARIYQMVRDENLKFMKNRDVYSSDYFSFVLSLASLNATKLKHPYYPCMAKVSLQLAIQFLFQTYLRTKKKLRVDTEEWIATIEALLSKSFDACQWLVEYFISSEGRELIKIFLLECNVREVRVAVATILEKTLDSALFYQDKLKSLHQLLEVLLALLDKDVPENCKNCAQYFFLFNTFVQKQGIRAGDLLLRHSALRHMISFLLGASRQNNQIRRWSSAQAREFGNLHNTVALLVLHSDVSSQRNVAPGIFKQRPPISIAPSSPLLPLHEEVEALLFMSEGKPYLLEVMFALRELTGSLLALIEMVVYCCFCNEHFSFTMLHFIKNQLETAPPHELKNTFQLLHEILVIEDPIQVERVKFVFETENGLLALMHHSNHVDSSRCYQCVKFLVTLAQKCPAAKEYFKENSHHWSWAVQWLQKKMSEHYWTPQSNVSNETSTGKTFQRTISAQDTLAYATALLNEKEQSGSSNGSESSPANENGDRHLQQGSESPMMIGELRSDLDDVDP
Method in brief: as §1

[4] = molecular target: T3, USP25 (UniProt Q9UHP3)
T3 sequence (whole entry): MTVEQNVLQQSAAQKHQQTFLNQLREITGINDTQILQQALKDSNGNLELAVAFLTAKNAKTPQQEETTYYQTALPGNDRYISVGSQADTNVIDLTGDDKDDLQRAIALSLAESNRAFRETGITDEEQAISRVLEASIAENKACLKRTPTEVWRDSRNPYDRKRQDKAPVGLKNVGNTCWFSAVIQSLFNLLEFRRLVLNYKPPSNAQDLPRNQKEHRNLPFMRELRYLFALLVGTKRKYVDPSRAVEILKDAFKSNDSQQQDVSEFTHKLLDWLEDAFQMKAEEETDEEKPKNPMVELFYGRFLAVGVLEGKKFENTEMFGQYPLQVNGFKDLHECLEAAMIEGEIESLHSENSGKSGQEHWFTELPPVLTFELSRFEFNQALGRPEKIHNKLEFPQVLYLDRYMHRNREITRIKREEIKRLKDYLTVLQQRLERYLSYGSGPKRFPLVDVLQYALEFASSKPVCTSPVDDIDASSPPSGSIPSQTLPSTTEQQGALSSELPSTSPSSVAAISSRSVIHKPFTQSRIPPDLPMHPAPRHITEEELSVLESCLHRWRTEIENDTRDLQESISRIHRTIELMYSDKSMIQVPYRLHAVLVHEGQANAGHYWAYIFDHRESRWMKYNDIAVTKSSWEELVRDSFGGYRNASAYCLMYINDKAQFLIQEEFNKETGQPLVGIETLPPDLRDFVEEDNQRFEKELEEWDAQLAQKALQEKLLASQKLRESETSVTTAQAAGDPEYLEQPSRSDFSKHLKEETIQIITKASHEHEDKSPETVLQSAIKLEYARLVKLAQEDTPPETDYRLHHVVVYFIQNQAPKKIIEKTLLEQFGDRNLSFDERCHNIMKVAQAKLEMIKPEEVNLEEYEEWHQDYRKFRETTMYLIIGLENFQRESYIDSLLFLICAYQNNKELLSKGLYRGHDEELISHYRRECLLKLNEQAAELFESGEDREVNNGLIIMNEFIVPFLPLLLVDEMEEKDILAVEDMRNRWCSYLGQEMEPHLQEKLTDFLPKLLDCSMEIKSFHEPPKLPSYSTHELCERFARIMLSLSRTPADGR
Method in brief: as §1

[5] = molecular target: T4, USP28 (UniProt Q96RU2)
T4 sequence (whole entry): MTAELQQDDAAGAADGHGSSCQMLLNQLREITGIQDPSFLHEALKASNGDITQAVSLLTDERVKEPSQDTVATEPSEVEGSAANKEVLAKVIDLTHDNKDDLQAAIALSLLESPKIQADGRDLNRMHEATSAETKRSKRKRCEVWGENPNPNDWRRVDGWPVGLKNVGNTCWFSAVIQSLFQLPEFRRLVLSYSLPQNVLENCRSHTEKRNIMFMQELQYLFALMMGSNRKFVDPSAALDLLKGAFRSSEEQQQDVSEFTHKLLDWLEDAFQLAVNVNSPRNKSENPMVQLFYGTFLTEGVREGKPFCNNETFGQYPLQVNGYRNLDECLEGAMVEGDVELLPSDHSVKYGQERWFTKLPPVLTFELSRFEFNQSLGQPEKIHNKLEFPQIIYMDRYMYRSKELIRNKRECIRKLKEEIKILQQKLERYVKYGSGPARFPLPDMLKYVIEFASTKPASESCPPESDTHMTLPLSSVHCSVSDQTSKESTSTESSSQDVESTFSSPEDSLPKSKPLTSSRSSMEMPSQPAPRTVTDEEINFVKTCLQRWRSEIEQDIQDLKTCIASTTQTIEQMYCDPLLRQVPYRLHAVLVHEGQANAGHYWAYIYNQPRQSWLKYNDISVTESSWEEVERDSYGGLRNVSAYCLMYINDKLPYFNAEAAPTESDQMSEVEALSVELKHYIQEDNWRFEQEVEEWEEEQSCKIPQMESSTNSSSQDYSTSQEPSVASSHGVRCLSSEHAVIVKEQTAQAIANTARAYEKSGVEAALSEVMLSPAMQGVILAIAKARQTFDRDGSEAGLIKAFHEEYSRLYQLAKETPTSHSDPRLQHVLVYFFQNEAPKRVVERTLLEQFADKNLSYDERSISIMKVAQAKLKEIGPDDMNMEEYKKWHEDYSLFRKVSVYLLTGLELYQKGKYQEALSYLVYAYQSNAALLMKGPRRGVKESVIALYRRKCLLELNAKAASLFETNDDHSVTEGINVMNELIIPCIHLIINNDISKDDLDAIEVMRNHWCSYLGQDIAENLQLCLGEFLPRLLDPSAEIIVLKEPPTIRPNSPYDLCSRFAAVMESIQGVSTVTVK
Method in brief: as §1

Measured: log2 ratio of Biotin-Ahx-Ub-VS probe labelling

Cc1ncc2c(n1)CCN(C(=O)CCl)C2
inactive: [1] -0.479 | [2] -0.119 | [3] -0.198 | [4] -0.361 | [5] -0.688
